Results on 13 compounds are retold here after PubChem BioAssay.

Assay [1] is described as follows: inhibitors of TNFa-induced NFkB p65 translocation, primary screen, imaging, HUVEC, MLSMR starter and 10KST1 sets (AID 438;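 active = inhibition above 20% together with a positive visual image hit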;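 note: compound added about 3h40 before a 20 min TNFalpha stimulation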;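 for inhibition: signal is the nuclear over cytoplasmic p65 intensity ratio per well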). The conditions noted are these: HUVEC TNFa-induced p65 nuclear translocation; cell count: measured here: nuclei count (cytotoxicity indicator), at 2.08 µM; inhibition: at 2 µM, stronger effect = higher value, 0% TNFa-plus-vehicle, 100% no-TNFa wells.
Assay [2] in a line: reduction of polyQ htt aggregates in cells – imaging, exon1htt(103Q)mCFP cells, high-content imaging, primary screen (AID 483;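 active = visual image review flags a hit and inhibition of aggregation exceeds 20%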;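 note: compound exposure lasted 3 days before fixation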;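 for nuclei count: percent of the per-plate median nuclei count of sample wells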). The settings on record: exon1htt(103Q)mCFP cell line, aggregate imaging, at 2 µM; inhibition of aggregation: stronger effect = higher value; nuclei count: measured here: cell count, toxicity.
The nature of assay [3]: endothelial E-selectin expression blockers – imaging, HUVEC, immunofluorescence, MLSMR starter and 10KST1 sets, primary screen (AID 487;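 active = visually confirmed hit in the image check and inhibition above 20%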;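 for inhibition: signal is fraction of cell area covered by stained E-selectin grains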;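 for nuclei count: 100% = median nuclei count of all wells on the same plate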). The conditions noted are these: HUVEC TNFalpha-induced E-selectin immunofluorescence imaging, at 2 µM; inhibition: stronger effect = higher value; nuclei count: measured here: cell number, toxicity.
The target in assay [4] is Voltage-gated potassium channel subunit beta-2 (Rattus norvegicus) (UniProt P62483). Put plainly: inhibitors of rat Kvbeta2 reductase activity – biochemical, NADPH fluorescence, primary screen (AID 622;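 active = fluorescence slope higher than the sample average by over 3 SD, cut at about -0.22 in these data, passing the limit was not always enough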;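 note: slope of raw intensity against log time taken from 70 to 1610 s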). The conditions noted are these: recombinant KvBeta, 4-cyanobenzaldehyde reduction, at 10 µM, stronger effect = higher value.
The target is the same in assay [5]. Put plainly: enhancers of rat Kvbeta2 NADPH turnover – biochemical, NADPH fluorescence, primary screen (AID 623).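 Note: fluorescence intensity change per second fitted from 20 to 320 s.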 The conditions noted are these: Recombinant KvBeta, NADPH fluorescence decrease slope, 10 min; at 10 µM; stronger effect = lower value.
Assay [6] addresses Alpha-2C adrenergic receptor (Homo sapiens) (UniProt P18825). In words: compounds altering alpha2C-coupled GIRK flux – cell-based, HEK293 alpha2C/GIRK1/2, thallium flux, primary screen (AID 624;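 active = fluorescence slope after compound addition differing from the mean of all screened samples at 99.7% confidence, in either direction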;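 note: slope of fluorescence ratio to pre-addition baseline per second over 15 to 24 s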). The settings on record: thallium flux BTC fluorescence, at 10 µM, actives lie on both sides.
Assay [7] in a line: blockers of RIG-like receptor reporter activation – cell-based, Sendai virus stimulus, luciferase, 10K MLSCN set, TLR/RLR signaling modifier project, primary screen (AID 602276;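 active = inhibition at or above 50% at 10 µM; inactive = inhibition below 50%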;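 note: firefly luciferase from ISG56 promoter only with Renilla not read in this screen; 0% = Sendai virus plus DMSO and 100% = medium plus DMSO without virus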). The conditions noted are these: HEK293 RL24 IRF3 luciferase reporter, at 10 µM, stronger effect = higher value. On the technique in general: A reporter such as luciferase makes a cellular process visible.
The nature of assay [8]: TLR3 IRF3 reporter activation blockers – cell-based, poly I:C stimulus, luciferase, 10K MLSCN set, primary screen (AID 602277;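 active = inhibition of the reporter signal at or above 50%; inactive = inhibition below 50%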). The conditions noted are these: HEK293-TLR3 RL24 IRF3 luciferase reporter, at 10 µM, stronger effect = higher value.

Molecules are shown by their SMILES. Active and inactive are the calls of the source.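 Rule for the calls, unless noted: active = NADPH fluorescence slope more negative than the mean of all samples by about 3 SD, 99.7% confidence; inactive = the rest.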

Sequence of Alpha-2C adrenergic receptor (Homo sapiens) (P18825 whole entry, looked up): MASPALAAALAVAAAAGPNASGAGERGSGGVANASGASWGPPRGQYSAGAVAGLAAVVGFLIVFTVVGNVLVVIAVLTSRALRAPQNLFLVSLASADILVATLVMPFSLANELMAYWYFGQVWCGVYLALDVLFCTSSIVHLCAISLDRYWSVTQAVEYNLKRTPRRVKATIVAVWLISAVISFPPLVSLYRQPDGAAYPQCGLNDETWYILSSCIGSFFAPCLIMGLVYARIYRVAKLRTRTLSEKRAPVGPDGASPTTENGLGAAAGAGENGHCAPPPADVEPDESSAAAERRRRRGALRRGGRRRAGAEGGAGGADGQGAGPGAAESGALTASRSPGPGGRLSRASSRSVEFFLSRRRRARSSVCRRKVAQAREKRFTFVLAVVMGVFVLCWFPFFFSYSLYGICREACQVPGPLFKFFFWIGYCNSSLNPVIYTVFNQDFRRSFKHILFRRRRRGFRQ
Sequence of Voltage-gated potassium channel subunit beta-2 (Rattus norvegicus) (P62483 whole entry, looked up): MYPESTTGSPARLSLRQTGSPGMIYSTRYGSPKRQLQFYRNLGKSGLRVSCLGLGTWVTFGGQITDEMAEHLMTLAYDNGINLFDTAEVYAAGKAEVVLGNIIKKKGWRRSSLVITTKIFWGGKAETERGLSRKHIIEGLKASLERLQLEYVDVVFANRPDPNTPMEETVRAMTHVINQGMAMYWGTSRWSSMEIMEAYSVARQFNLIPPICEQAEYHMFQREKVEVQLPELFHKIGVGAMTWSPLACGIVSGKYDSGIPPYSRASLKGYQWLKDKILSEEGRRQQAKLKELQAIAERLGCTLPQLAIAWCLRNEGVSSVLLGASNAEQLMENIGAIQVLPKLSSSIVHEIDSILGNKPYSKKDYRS

Turning to `c1ccc(Cc2nn3c(Cn4cnc5ccccc54)nnc3s2)cc1`, in assay [1], the cell count was determined as 415. For the same compound, the inhibition in assay [1] was 1.4% (inactive); in assay [3] it was -19.6% (inactive); in assay [7], 15.8% (inactive); in assay [8], -2.79% (inactive). Moreover, the inhibition of aggregation in assay [2] was 9.2% (inactive). Also, the nuclei count amounted to 80.7% in assay [2] and 91.6% in assay [3]. Besides, the fluorescence slope in assay [4] was -0.512 (inactive). In addition, the NADPH fluorescence slope in assay [5] was -5.6e-05 (inactive). In addition, the slope in assay [6] was 0.00479 (inactive).
For `O=C(NCC(c1cccnc1)N1CCOCC1)c1ccco1` (stereo not drawn), in assay [1], the cell count came out at 453. Besides, the inhibition in assay [1] is 2.4% (inactive); in assay [3], -42.3% (inactive); in assay [7] it was 15.9% (inactive); in assay [8], 31% (inactive). Also, the inhibition of aggregation in assay [2] is -3.5% (inactive). Also, the nuclei count came out at 100% in assay [2] and 129% in assay [3]. Besides, the fluorescence slope in assay [4] was -0.336 (inactive). Further, the NADPH fluorescence slope in assay [5] is 3.2e-06 (inactive). In addition, the slope in assay [6] is 0.00285 (inactive).
As to `COc1cccc(-n2nc(C(=O)Nc3ccc4c(c3)OCO4)c3ccccc3c2=O)c1`, the cell count in assay [1] came to 741. The inhibition in assay [1] was 1.6% (inactive); in assay [3] it was -27% (inactive); in assay [7], 3.08% (inactive); in assay [8], -20.2% (inactive). The inhibition of aggregation in assay [2] is -5.9% (inactive). Besides, the nuclei count worked out at 98.3% in assay [2] and 118% in assay [3]. For the same compound, the fluorescence slope in assay [4] was -0.601 (inactive). The NADPH fluorescence slope in assay [5] is -3.9e-05 (inactive). Besides, the slope in assay [6] was 0.0101 (inactive).
As for `CCC1CCCCN1C(=O)C1CC(c2cc(Cl)c(OC)cc2OC)=NO1` (stereo not drawn), in assay [1], the cell count turned out to be 411. The inhibition in assay [1] was 6.8% (inactive); in assay [3] it was -8.7% (inactive); in assay [7], -1.49% (inactive); in assay [8], -30.3% (inactive). Also, in assay [2], the inhibition of aggregation is 1.6% (inactive). Moreover, the nuclei count stood at 108% in assay [2] and 168% in assay [3]. For the same compound, in assay [4], the fluorescence slope was -0.504 (inactive). The NADPH fluorescence slope in assay [5] was 2e-05 (inactive). The slope in assay [6] was 0.00725 (inactive).
As for `O=c1[nH]c(CN2CCN(Cc3ccccc3)CC2)nc2sc3c(c12)CCC3`, the cell count in assay [1] was found to be 406. Also, the inhibition in assay [1] is -0.4% (inactive); in assay [3], -73% (inactive); in assay [7] it was 3.63% (inactive); in assay [8], 17.7% (inactive). Besides, the inhibition of aggregation in assay [2] is -0.1% (inactive). In addition, the nuclei count was 109% in assay [2] and 99.5% in assay [3]. The fluorescence slope in assay [4] was -0.596 (inactive). The NADPH fluorescence slope in assay [5] was -3e-05 (inactive). Further, the slope in assay [6] is 0.00576 (inactive).
With `COc1cc2c(cc1OC)C(C)N(C(=O)Cn1ncc3c1-c1ccccc1OC3)CC2` (stereo not drawn), the cell count in assay [1] amounted to 697. In addition, the inhibition was -4.8% (inactive) in assay [1], -39.6% (inactive) in assay [3], 7.96% (inactive) in assay [7] and 17.3% (inactive) in assay [8]. The inhibition of aggregation in assay [2] is -21.5% (inactive). Besides, the nuclei count turned out to be 114% in assay [2] and 117% in assay [3]. Further, the fluorescence slope in assay [4] was -0.587 (inactive). For the same compound, the NADPH fluorescence slope in assay [5] was -3.4e-05 (inactive). Further, in assay [6], the slope is 0.008 (inactive).
For the compound `CC(C)CCNC(=O)C1CCN(C(=O)N(C)C)CC1`, the cell count in assay [1] turned out to be 556. The inhibition in assay [1] was 7% (inactive); in assay [3], -28.5% (inactive); in assay [7], 8.09% (inactive); in assay [8], 19.5% (inactive). Moreover, in assay [2], the inhibition of aggregation was 13.3% (inactive). For the same compound, the nuclei count in assay [2] was found to be 53.8%; in assay [3], 104%. For the same compound, in assay [4], the fluorescence slope is -0.359 (inactive). Moreover, in assay [5], the NADPH fluorescence slope was -4.6e-05 (inactive). The slope in assay [6] was 0.00555 (inactive).
Consider `CCOc1ccc(NC(=O)CSc2nnc(Cc3cccn3C)n2-c2ccc(OC)cc2)cc1`, for which, in assay [1], the cell count was 366. The inhibition in assay [1] was -0.3% (inactive); in assay [3] it was -103% (inactive); in assay [7] it was -4.09% (inactive); in assay [8] it was -3.93% (inactive). In assay [2], the inhibition of aggregation is 0.9% (inactive). Also, the figures for the nuclei count in assay [2] and in assay [3] were 98% and 117%, respectively. For the same compound, the fluorescence slope in assay [4] is -0.489 (inactive). Moreover, in assay [5], the NADPH fluorescence slope was 1.6e-05 (inactive). For the same compound, in assay [6], the slope is 0.0062 (inactive).
Turning to `COc1cccc(C(=O)N2CCCC(c3nc(-c4cccs4)no3)C2)c1` (stereo not drawn), the cell count in assay [1] turned out to be 446. Besides, the inhibition in assay [1] was -25.5% (inactive); in assay [3], 22.9% (inactive); in assay [7] it was 24.8% (inactive); in assay [8], -19.2% (inactive). Also, the inhibition of aggregation in assay [2] is 19.7% (inactive). In addition, the nuclei count in assay [2] was 74.5%; in assay [3], 95.9%. In addition, the fluorescence slope in assay [4] is -0.467 (inactive). For the same compound, in assay [5], the NADPH fluorescence slope is -3.3e-05 (inactive). The slope in assay [6] is 0.00563 (inactive).
With `CCOc1ccc(-c2nc(C#N)c(N3CCCCCC3)o2)cc1`, the cell count in assay [1] was 759. The inhibition in assay [1] is 6% (inactive); in assay [3], -122% (inactive); in assay [7], -2.19% (inactive); in assay [8], 4.25% (inactive). Moreover, in assay [2], the inhibition of aggregation was 11.5% (inactive). Besides, the nuclei count in assay [2] was determined as 110%; in assay [3], 114%. Further, the fluorescence slope in assay [4] was -0.579 (inactive). Also, the NADPH fluorescence slope in assay [5] was -1.9e-05 (inactive). The slope in assay [6] is 0.0066 (inactive).
With `CCCCn1c(CN2CCN(c3ccccc3)CC2)nc2c1c(=O)n(C)c(=O)n2C`, in assay [1], the cell count was found to be 702. The inhibition is -11.5% (inactive) in assay [1], -17.7% (inactive) in assay [3], 1.46% (inactive) in assay [7] and -8.66% (inactive) in assay [8]. The inhibition of aggregation in assay [2] is -3.7% (inactive). Further, the nuclei count came out at 90.6% in assay [2] and 117% in assay [3]. In assay [4], the fluorescence slope is -0.542 (inactive). Also, in assay [5], the NADPH fluorescence slope was -4.7e-05 (inactive). The slope in assay [6] is 0.00817 (inactive).
Consider `COC(=O)C1=C(C)NC(=O)C1(Nc1ccc(Cl)cn1)C(F)(F)F` (stereo not drawn), for which the cell count in assay [1] came out at 324. For the same compound, the inhibition is 1.8% (inactive) in assay [1], -63.7% (inactive) in assay [3], 13.8% (inactive) in assay [7] and 32.2% (inactive) in assay [8]. In addition, the inhibition of aggregation in assay [2] is 3.9% (inactive). In addition, the nuclei count came out at 95.1% in assay [2] and 125% in assay [3]. In addition, the fluorescence slope in assay [4] is -0.317 (inactive). The NADPH fluorescence slope in assay [5] is -1.2e-05 (inactive). The slope in assay [6] is 0.00613 (inactive).
On to `COc1cccc(C2CC(c3c(Cl)cccc3Cl)n3nc(N)nc3N2)c1` (stereo not drawn), for which the cell count in assay [1] stood at 568. The inhibition is 13.8% (inactive) in assay [1], 25.6% (inactive) in assay [3], 22.2% (inactive) in assay [7] and 23.9% (inactive) in assay [8]. Besides, in assay [2], the inhibition of aggregation is -23.3% (inactive). Besides, the nuclei count in assay [2] amounted to 75.1%; in assay [3], 92.1%. Further, the fluorescence slope in assay [4] was -0.504 (inactive). For the same compound, the NADPH fluorescence slope in assay [5] was -1.9e-05 (inactive). Further, the slope in assay [6] is 0.00695 (inactive).

As a reminder, the inhibition is the drop in the measured response relative to a control, in per cent.
